Experimental data published in PubChem BioAssay (EPA / NIEHS).
Results filed as inconclusive are left out. Calls of active or inactive are those of the source. The calls were made as follows, unless noted: active = hit-call score of the fitted dose curve at least 0.9, where 1 is the maximum; inconclusive = response in the unintended direction; inactive = score below 0.9.

How the values were obtained:
[1] = molecular target: Estrogen receptor beta (Homo sapiens) (UniProt Q92731); test: OT_ER_ERbERb_1440: Odyssey Thera (OT) 24-hour HEK293T Protein-Complementation Assay for Estrogen Receptor-beta/-beta Homodimer (AID 2283380);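 also: fluorescence gain from ER beta LBD homodimer complementation read by laser scanning cytometry; scored as signal increase over DMSO baseline for both agonists and antagonists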
Method in brief: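 HEK293T cells stably expressing human ER-beta LBD (aa 310-547) PCA homodimer pair, dosed 24 h; formaldehyde-fixed, Draq5-stained. Readout: increase in nuclear (agonist) or nuclear plus cytoplasmic (antagonist) fluorescence intensity versus DMSO, gain-of-signal fitting.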

[2] = molecular target: Bile acid receptor (Homo sapiens) (UniProt Q96RI1); test: OT_FXR_FXRSRC1_0480: Odyssey Thera (OT) 8-hour HEK293T Protein-Complementation Assay for Farnesoid X receptor/SRC-1 Co-activator (AID 2283383)
Method in brief: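 Fluorescence intensity read-out, 8 h post-dose, HEK293T protein-fragment complementation; FXR bait and SRC-1 prey each linked to reporter fragments. Activity scored as signal increase over DMSO negative control.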

[3] = molecular target: Estrogen receptor (Homo sapiens) (UniProt P03372); test: OT_ERa_GFPERaERE_0480: Odyssey Thera (OT) 8-hour HeLa Transcription Induction Assay for Estrogen Receptor (AID 2283381; active = hit-call score of the fitted dose curve at least 0.9, where 1 is the maximum; inactive = score below 0.9)
Method in brief: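 GFP-ERE reporter, HeLa, 8 h exposure. Readout: fluorescence microscopy, high-content image analysis. Fit direction positive vs DMSO negative control.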

[4] = molecular target: Estrogen receptor (Homo sapiens) (UniProt P03372); test: OT_ERa_GFPERaERE_0120: Odyssey Thera (OT) 2-hour HeLa Transcription Induction Assay for Estrogen Receptor (AID 2283382)
Method in brief: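 Fluorescence microscopy read-out: inducible fluorescent protein reporter in HeLa cells, imaged 2 h post-dose. Signal increase over DMSO negative control fitted as single primary endpoint via high content image analysis.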

[5] = molecular target: Agonist Androgen Response Element (ARE), AR (gene 367) (UniProt P10275); test: OT_AR_ARELUC_AG_1440: Odyssey Thera (OT) 24-hour CHO-K1 Luciferase Assay for Agonist Androgen Response Element (ARE) (AID 2283379)
Method in brief: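 Luminescence increase above DMSO, read after a 24 h compound treatment of CHO-K1 cells expressing an androgen response element luciferase reporter, gives the single primary endpoint; concentration-response fitting used the positive direction.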

[6] = molecular target: mouse Estrogen Receptor alpha (Era), Esr1 (gene 13982) (UniProt P19785); test: NVS_NR_mERa: NovaScreen (NVS) Nuclear Receptor Binding Assay for mouse Estrogen Receptor alpha (Era) (AID 2283378);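 also: hit means loss of bound radioligand signal relative to DMSO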
Method in brief: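 Test chemicals competed against a specific radioligand for binding to cell-free mouse Era. Duplicate wells at 25 uM were read 18 hours later by filter-based radiodetection, with loss of signal against DMSO scored as activity.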

Agonist Androgen Response Element (ARE), AR (gene 367), sequence (P10275 whole entry, looked up): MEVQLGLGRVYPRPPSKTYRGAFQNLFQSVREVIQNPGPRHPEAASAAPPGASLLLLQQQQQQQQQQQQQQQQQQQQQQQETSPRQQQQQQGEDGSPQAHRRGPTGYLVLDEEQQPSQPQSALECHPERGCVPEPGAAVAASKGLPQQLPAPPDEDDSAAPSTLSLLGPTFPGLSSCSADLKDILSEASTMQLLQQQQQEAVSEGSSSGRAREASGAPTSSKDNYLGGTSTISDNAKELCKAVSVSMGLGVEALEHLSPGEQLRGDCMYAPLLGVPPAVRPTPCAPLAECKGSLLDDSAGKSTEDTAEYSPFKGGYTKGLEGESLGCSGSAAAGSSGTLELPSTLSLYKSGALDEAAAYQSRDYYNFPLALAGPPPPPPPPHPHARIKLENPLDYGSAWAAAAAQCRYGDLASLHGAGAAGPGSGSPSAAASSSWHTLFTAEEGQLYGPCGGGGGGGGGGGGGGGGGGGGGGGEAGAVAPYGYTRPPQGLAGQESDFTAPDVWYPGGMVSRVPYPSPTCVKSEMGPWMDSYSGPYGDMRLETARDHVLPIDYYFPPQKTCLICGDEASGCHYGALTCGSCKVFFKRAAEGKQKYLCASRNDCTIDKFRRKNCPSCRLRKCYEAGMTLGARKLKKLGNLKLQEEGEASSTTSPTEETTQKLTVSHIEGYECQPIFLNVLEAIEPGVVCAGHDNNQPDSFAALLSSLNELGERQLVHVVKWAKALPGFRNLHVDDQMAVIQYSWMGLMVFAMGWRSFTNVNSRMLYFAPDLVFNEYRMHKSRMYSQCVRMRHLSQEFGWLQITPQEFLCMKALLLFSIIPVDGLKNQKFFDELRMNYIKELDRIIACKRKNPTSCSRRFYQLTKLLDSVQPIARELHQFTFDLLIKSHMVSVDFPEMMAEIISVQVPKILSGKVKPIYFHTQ
mouse Estrogen Receptor alpha (Era), Esr1 (gene 13982), sequence (P19785 whole entry, looked up): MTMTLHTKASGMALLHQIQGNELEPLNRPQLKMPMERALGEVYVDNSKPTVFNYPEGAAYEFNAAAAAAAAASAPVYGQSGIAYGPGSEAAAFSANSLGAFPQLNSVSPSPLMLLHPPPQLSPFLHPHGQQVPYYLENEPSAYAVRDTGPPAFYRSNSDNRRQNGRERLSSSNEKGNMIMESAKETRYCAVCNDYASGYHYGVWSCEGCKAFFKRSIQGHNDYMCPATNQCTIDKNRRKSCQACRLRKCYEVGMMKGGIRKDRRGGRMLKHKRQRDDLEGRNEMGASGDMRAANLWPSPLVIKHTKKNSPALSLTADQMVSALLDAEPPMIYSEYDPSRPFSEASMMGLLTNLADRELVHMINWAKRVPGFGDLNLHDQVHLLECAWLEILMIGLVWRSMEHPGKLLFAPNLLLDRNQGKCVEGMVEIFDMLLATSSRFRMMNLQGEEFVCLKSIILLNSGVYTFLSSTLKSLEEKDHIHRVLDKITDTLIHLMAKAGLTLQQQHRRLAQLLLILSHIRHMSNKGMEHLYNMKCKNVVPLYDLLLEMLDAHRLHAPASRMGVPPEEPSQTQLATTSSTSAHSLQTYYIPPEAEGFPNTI
Estrogen receptor (Homo sapiens), sequence (P03372 whole entry, looked up): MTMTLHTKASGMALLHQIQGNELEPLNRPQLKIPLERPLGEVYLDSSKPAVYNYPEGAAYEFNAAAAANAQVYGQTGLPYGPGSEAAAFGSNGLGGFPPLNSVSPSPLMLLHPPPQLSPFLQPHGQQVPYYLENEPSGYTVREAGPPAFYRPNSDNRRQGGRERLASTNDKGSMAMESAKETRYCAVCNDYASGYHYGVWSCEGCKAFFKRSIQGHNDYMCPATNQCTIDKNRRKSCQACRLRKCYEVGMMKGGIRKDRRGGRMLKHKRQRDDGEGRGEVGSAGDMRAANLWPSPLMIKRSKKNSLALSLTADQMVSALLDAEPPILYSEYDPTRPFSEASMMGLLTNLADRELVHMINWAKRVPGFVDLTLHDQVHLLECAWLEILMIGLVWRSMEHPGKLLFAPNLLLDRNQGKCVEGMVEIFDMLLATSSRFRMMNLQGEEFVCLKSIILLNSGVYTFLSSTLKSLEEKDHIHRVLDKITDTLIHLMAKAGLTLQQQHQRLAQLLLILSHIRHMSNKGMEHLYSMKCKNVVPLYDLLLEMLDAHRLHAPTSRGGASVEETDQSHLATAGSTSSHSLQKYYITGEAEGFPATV
Bile acid receptor (Homo sapiens), sequence (Q96RI1 whole entry, looked up, the tested form may be a part): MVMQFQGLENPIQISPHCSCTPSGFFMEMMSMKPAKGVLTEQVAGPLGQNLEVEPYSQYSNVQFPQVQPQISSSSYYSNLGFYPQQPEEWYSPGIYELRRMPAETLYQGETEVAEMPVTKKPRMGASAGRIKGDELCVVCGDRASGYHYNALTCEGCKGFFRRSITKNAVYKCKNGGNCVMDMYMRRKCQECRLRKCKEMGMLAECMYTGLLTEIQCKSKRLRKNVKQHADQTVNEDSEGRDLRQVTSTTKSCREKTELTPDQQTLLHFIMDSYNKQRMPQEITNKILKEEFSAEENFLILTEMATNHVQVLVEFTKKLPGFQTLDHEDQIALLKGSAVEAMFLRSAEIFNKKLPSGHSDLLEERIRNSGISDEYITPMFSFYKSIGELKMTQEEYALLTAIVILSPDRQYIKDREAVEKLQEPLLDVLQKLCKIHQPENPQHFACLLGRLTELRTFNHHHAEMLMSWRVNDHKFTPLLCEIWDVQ
Estrogen receptor beta (Homo sapiens), sequence (Q92731 whole entry, looked up, the tested form may be a part): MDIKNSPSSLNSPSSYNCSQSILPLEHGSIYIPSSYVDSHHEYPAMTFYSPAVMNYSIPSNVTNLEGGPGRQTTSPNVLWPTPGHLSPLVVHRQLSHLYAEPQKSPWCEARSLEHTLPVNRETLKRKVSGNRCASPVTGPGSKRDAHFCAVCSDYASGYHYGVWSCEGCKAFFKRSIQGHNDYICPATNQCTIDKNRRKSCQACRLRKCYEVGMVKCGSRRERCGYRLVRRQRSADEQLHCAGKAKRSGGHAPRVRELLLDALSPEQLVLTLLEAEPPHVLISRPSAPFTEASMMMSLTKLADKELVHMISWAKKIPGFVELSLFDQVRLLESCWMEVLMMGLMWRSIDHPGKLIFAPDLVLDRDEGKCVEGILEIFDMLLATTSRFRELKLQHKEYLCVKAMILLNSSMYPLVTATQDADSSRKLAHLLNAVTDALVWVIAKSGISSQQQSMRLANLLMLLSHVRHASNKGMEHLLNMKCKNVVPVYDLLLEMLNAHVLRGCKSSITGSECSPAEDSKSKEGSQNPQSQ

Cc1cc(C(C)(C)C)c(O)c(C(C)(C)C)c1 was tested, and the outcome [1] was “inactive” and the AC50 [2] was 11.3 µM (active).

In the case of CCC(C)c1ccccc1O (configuration not stated), the outcome [1] is reported as “inactive”.

For Cc1ccc(S(=O)(=O)O)cc1, the outcome [1] was “inactive”.

NCCN was tested, and the outcome [3] was “inactive” and the outcome [4] was “inactive”.

In the case of O=S(=O)(O)c1ccccc1, the outcome [1] is reported as “inactive” and the outcome [2] is reported as “inactive”.

CC(C)[C@@H]1CC[C@@H](C)C[C@H]1O was tested, and the outcome [1] was “inactive” and the outcome [2] was “inactive”.

With c1cnc2c(c1)ccc1cccnc12 the outcome [1] was “inactive”.

In the case of CCCCCCC(C)(C)C(=O)O, the outcome [5] is reported as “inactive”, the outcome [1] is reported as “inactive” and the outcome [3] is reported as “inactive”. For the same compound, the outcome [4] was “inactive” and the outcome [2] was “inactive”.

In the case of NS(=O)(=O)O, the outcome [1] is reported as “inactive”.

With CCCCc1ccc2ccccc2c1S(=O)(=O)O the AC50 [5] was 13.3 µM (active), the outcome [1] was “inactive” and the outcome [3] was “inactive”. The outcome [4] was “inactive” and the outcome [2] was “inactive”.

For O=C1NS(=O)(=O)c2ccccc21, the outcome [1] was “inactive”.

CCCCCCCCCCCCOC(=O)c1cc(O)c(O)c(O)c1 was tested, and the AC50 [6] was 12.4 µM (active), the AC50 [1] was 11.9 µM (active) and the AC50 [3] was 49.2 µM (active). For the same compound, the AC50 [4] was 84.1 µM (active).

CCc1ccccc1O was tested, and the outcome [1] was “inactive”, the outcome [3] was “inactive” and the outcome [4] was “inactive”. The outcome [2] was “inactive”.

With Cc1cc(Cc2cc(C)cc(C(C)(C)C)c2O)c(O)c(C(C)(C)C)c1 the outcome [1] was “inactive”, the outcome [3] was “inactive” and the outcome [4] was “inactive”.

For CCCCCC(C)OC(=O)COc1ccc(Cl)c2cccnc12 (configuration not stated), the outcome [3] was “inactive”, the outcome [4] was “inactive” and the AC50 [2] was 44 µM (active).

With C=CC(C)(CCC=C(C)C)OC(C)=O (configuration not stated) the outcome [6] was “inactive”, the outcome [3] was “inactive” and the outcome [4] was “inactive”. The AC50 [2] was 76 µM (active).

For CCCCCCc1ccc(N)cc1, the AC50 [6] was 0.138 µM (active), the outcome [5] was “inactive” and the outcome [1] was “inactive”. For the same compound, the outcome [3] was “inactive”, the outcome [4] was “inactive” and the AC50 [2] was 17 µM (active).

Cc1cc(C(=C2C=CC(=Nc3ccc(S(=O)(=O)O)cc3)C=C2)c2ccc(Nc3ccc(S(=O)(=O)O)cc3)cc2)cc(S(=O)(=O)O)c1N was tested, and the outcome [5] was “inactive”, the outcome [1] was “inactive” and the outcome [3] was “inactive”. The outcome [4] was “inactive” and the outcome [2] was “inactive”.
